According to PubChem BioAssay AID1224860 (National Center for Advancing Translational Sciences (NCATS), 2016):
Results filed as inconclusive are left out. Where a call stands in place of a potency, no number is given. Activity calls are given as the source filed them. The call rests on the fitted dose curve; in most records, active means well fitted cell-killing curve with a large enough effect; inconclusive means small, poorly fitted or top-dose-only effect; inactive means flat fitted curve, though single readings scatter.

assay: Compound cytotoxicity measured by an ATP content assay as a counter-screen for lead compounds in human iPSC derived neural progenitor cells (hNPCs); details: human iPSC-derived NPC viability, ATP luminescence; series mostly up to 46.1 µM
Description: National Center for Advancing Translational Sciences [NCATS] Johns Hopkins University School of Medicine Florida State University Assay Overview: Many compounds can cause cytotoxicity at high compound concentrations. […] The compound cytotoxicity may also cause side effects or toxicity in human. Thus, the compound cytotoxicity needs to be measured in each cell type and each compound incubation time - same as these in the compound screening assay. The compound cytotoxicity can be measured by cell viability assays such as the ATP content assay. We use an ATP content assay kit for cell viability measurement. It measures ATP content (level) in human iPSC derived neural progenitor cells (hNPCs) using a luminescence readout that is proportional to viable cell numbers. Decrease in the luminescence signal after the compound treatment indicates reduced cell viability and cell death caused by compound treatment.
Assay Protocol Summary: The medium for hNPCs consists of DMEM/F12, N2 supplement (ThermoFisher, Cat.# 17502048), NEAA (ThermoFisher, Cat. # 11140050), 2 ug/ml heparin, 2 uM cyclopamine, and B27 (ThermoFisher, Cat. # 17504044). The ATP content assay kit (PerkinElmer, Cat.# 6016731) was used to determine cell viability. The reagent was reconstituted and prepared as described by the manufacturer. Cells were seeded in 384- or 1536-well assay plates and cultured at 37 C with 5% CO2 for 16 to 20 hours. The typical cell seeding density in the 1536-well plate assay is 350 cells/well in 3 ul medium for hNPCs in the tissue cultured treated/PDL coated plates. Compounds were added to cells and incubated for a specific time such as 6, 24, or 72 hours before addition of the reagent mixture of the ATP content assay kit at 1:1 ratio. After incubation at room temperature for 10 minutes, the luminescence intensity in assay plates was measured using a ViewLux plate reader (PerkinElmer). […] The percentage inhibitions of the decreased cell viability by small molecules were then calculated that indicate compound cytotoxicity.

Question: Which Potency does the source give for `CC(C)[N+](C)(CCC(C(N)=O)(c1ccccc1)c1ccccc1)C(C)C` here?
Answer: The Potency was “inactive”.

Question: Which Potency does the source give for `CC(O)CN1CCN(CC(=O)[O-])CCN(CC(=O)[O-])CCN(CC(=O)[O-])CC1.[Gd+3]` (stereo not drawn) here?
Answer: Its Potency is “inactive”.

Question: For `O=c1c2ccccc2[se]n1-c1ccccc1`, which Potency is on record?
Answer: Its Potency is 12300 nM (active).

Question: Which Potency does the source give for `CC(C)N[C@@H]1CCn2c(=O)[nH]c3cccc(c32)[C@@H]1O` here?
Answer: Its Potency is “inactive”.

Question: Which Potency does the source give for `O=C1C=CC[C@@H]2[C@H]3CCCN4CCC[C@@H](CN12)[C@@H]34` here?
Answer: Its Potency is “inactive”.

Question: With `COP(=S)(OC)SCN1C(=O)c2ccccc2C1=O` as the molecule, how does the Potency read?
Answer: The Potency was “inactive”.

Question: Which Potency does the source give for `CN1CC[C@@]2(C)c3cc(OC(=O)Nc4ccccc4)ccc3N(C)[C@@H]12` here?
Answer: The Potency was “inactive”.

Question: For `CC(C)[C@H]1C(=O)N[C@H](CO)Cc2c[nH]c3cccc(c23)N1C`, which Potency is on record?
Answer: The Potency was “inactive”.

Question: For `S=C(SSC(=S)N1CCCCC1)N1CCCCC1`, which Potency is on record?
Answer: The Potency was 245 nM (active).

Question: Which Potency does the source give for `COC1(CS(=O)c2ccccc2)CCN(CCc2c[nH]c3ccc(F)cc23)CC1` (stereo not drawn) here?
Answer: The Potency was “inactive”.

Question: For `O=C1CCC[C@@H]2[C@H]3CCCN4CCC[C@@H](CN12)[C@@H]34`, which Potency is on record?
Answer: The Potency was “inactive”.

Question: Which Potency does the source give for `Cc1ccc([N+](=O)[O-])[c]2c1[O][Hg]2` here?
Answer: The Potency was 869 nM (active).

Question: With `Oc1ccc([C@H]2CNCc3c2ccc(O)c3O)cc1O` as the molecule, how does the Potency read?
Answer: Its Potency is “inactive”.
